These results are taken from the supplement of paper PMC4894684.

Counter-ions that a name gives are not always drawn. ± gives the standard deviation of the averaged measurements. Bounds are passed on as bounds.

This test deals with Toxoplasma gondii RH (in HFF). The test can be described thus: parasite growth relative to the screen mean (all compounds = 100%); higher = less inhibition of parasite growth. The note with it: 5 µM; 72 h; oxygen 21 %. In short, it runs like this:
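Library compounds (10 mM DMSO stocks) were pin-transferred to 5 µM final onto confluent human foreskin fibroblasts in 96-well plates, then infected within 2 h with RH β-Gal–GFP Toxoplasma (MOI 1:5) and grown 72 h at 21% O2. Parasite number came from a CPRG β-Gal assay against in-plate standard curves. Growth is expressed relative to the screen mean (all compounds = 100%), averaged over two screens. Uninfected host-cell viability was checked by CellTiter-Blue.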
Regarding `CCN(CC)CC1CCCCN1CC(=O)N1c2ccccc2C(=O)Nc2cccnc21` (stereo not drawn), the parasite growth amounted to 146 ± 36%.
The compound `NC(=O)c1cccc(N)c1` [3-Aminobenzamide] yielded a parasite growth of 129 ± 30%.
The compound `C[C@H]1O[C@H](O[C@H]2[C@H](O)[C@@H](O)[C@@H](O[C@H]3[C@H](O)[C@@H](O)C(O)O[C@@H]3CO)O[C@@H]2CO)[C@H](O)[C@@H](O)[C@@H]1N[C@H]1C=C(CO)[C@@H](O)[C@H](O)[C@H]1O` (stereo partly drawn) [Acarbose] yielded a parasite growth of 114 ± 36%.
The same measure for `CC(C(O)c1ccc(O)cc1)N1CCC(Cc2ccccc2)CC1` (stereo not drawn) [Ifenprodil hemitartrate]: 116 ± 4.3%; for `OC(CN1CCN(c2cccc(Cl)c2)CC1)C(c1ccccc1)c1ccccc1` (stereo not drawn): 147 ± 28%; for `CC[C@H](C)C(=O)O[C@H]1C[C@H](O)C=C2C=C[C@H](C)[C@H](CC[C@@H](O)C[C@@H](O)CC(=O)O)[C@H]21` [Pravastatin sodium salt]: 127 ± 9.5%.
Compound `O=C1CC2(CCCC2)CC(=O)N1CCCCN1CCN(c2ncccn2)CC1` [Buspirone hydrochloride] displayed a parasite growth of 171 ± 21%.
`CC(C)c1onc(-c2c(Cl)cccc2Cl)c1COc1ccc(/C=C/c2cccc(C(=O)O)c2)c(Cl)c1` came in with a parasite growth of 95.6 ± 18%.
As for `CN1C(=O)C(Cc2c[nH]c3ccccc23)NC1=S` (stereo not drawn) [Necrostatin-1], the parasite growth was determined as 186 ± 6.6%.
With `C[C@@H](N)[C@H]1CC[C@H](C(=O)Nc2ccncc2)CC1`, the parasite growth turned out to be 92.3 ± 21%.
Consider `O=C(O)COc1cccc(-c2ocnc2-c2nc(-c3ccccc3)c(-c3ccccc3)o2)c1`, for which the parasite growth worked out at 62.8 ± 28%.
The same measure for `Nc1nc(N)nc(-c2cc(Cl)ccc2Cl)n1` [Irsogladine maleate]: 127 ± 27%; for `CCCCNC(=O)[C@@H]1Cc2ccccc2N1C(=O)[C@@H](N)CC` [Butabindide oxalate]: 130 ± 7.7%.
Compound `O=C(O)Cc1nn(Cc2ccc(Br)cc2F)c(=O)c2ccccc12` [Statil] gave a parasite growth of 91.7 ± 26%.
`CCC(C)N(C)C(=O)c1cc2ccccc2c(-c2ccccc2Cl)n1` (stereo not drawn) gave a parasite growth of 85.5 ± 33%.
Compound `CC(C)NCC(O)COc1ccccc1-n1cccc1` (stereo not drawn) [Isamoltane hemifumarate] showed a parasite growth of 97 ± 39%.
In turn, `CN(CCOc1ccc(C[C@H](Nc2ccccc2C(=O)c2ccccc2)C(=O)O)cc1)c1ccccn1` registered a parasite growth of 30 ± 17%.
Compound `COC(=O)C1=C(C)NC(C)=C(C(=O)OCCSc2ccccc2)C1C` (stereo not drawn) showed a parasite growth of 146 ± 12%.
In turn, `O=C(Cc1ccccc1)Nc1nc2ccc(Cl)cc2c2nc(-c3ccco3)nn12` had a parasite growth of 121 ± 57%.
In the case of `Cc1cccc(C)c1NC(=O)C[N+](C)(C)C`, the parasite growth was determined as 123 ± 18%.
For `COc1ccc(C2CNC(=O)C2)cc1OC1CCCC1` (stereo not drawn) [Rolipram], the parasite growth came to 92.1 ± 23%.
As for `COc1ccccc1N1CCN(CCCNc2cc(=O)n(C)c(=O)n2C)CC1` [Urapidil hydrochloride], the parasite growth was 105 ± 3.7%.
The same measure for `Nc1ccc(-c2cccc3c(=O)cc(N4CCOCC4)oc23)cc1`: 104 ± 7.9%.
On to `Cc1[nH]c(/C=C2\C(=O)Nc3ccc(S(=O)(=O)Cc4c(Cl)cccc4Cl)cc32)c(C)c1C(=O)N1CCC[C@@H]1CN1CCCC1`, for which the parasite growth was < 0%.
The same measure for `Nc1nc(Nc2ccccc2)nc2c1ncn2[C@@H]1O[C@H](CO)[C@@H](O)[C@H]1O`: 123 ± 7.1%; for `CC(C)N1Cc2cc(S(C)(=O)=O)ccc2N(CCN2CC=C(c3c[nH]c4cc(F)ccc34)CC2)S1(=O)=O`: 181 ± 36%; for `CC1(C(=O)O)NCCc2cc(O)c(O)cc21` (stereo not drawn) [Salsolinol-1-carboxylic acid]: 104 ± 22%.
Turning to `CCCNC(=O)N1N=C(c2ccc(N)cc2)c2cc3c(cc2C1C)OCO3` (stereo not drawn), the parasite growth was 99.9 ± 32%.
As for `C=C1/C(=C\C=C2/CCC[C@]3(C)[C@@H]([C@H](C)/C=C/[C@@H](O)C4CC4)CC[C@@H]23)C[C@@H](O)C[C@@H]1O` [Calcipotriol], the parasite growth was found to be 81.2 ± 8.2%.
`N=C(CC(O)COc1ccccc1-c1ccccc1)N1CCCCC1` (stereo not drawn) gave a parasite growth of 95.8 ± 34%.
`O=C(O)C1CCCN(CCC=C(c2ccccc2)c2ccccc2)C1` (stereo not drawn) returned a parasite growth of 122 ± 26%.
`Cn1nnc2c(C(N)=O)ncn2c1=O` [Temozolomide] displayed a parasite growth of 89.4 ± 4.9%.
The same measure for `COc1cc(NC(=O)c2ccccn2)ccc1Cl`: 91.2 ± 30%; for `N=C(N)SCCc1c[nH]cn1` [Imetit dihydrobromide]: 91.9 ± 21%.
As to `N[C@H](C(=O)O)c1ccc(C(=O)O)c(O)c1` [(S)-4-Carboxy-3-hydroxyphenylglycine], the parasite growth was determined as 143 ± 25%.
The same measure for `Nc1nc2c(nc(Br)n2[C@@H]2O[C@@H]3COP(=O)(O)O[C@H]3[C@H]2O)c(=O)[nH]1` [8-Bromo-cGMP, sodium salt]: 133 ± 26%; for `C=CCN1CCc2cc(O)c(O)cc2C(c2ccccc2)C1` (stereo not drawn): 135 ± 1.6%; for `O=C(C=Cc1ccccc1)NC(NC(=S)Nc1ccc(Cl)cc1)C(Cl)(Cl)Cl` (stereo not drawn): 34.8 ± 9.4%.
